Out of some 2,100 compounds screened, about 1,100 (52%) were called active. Roughly 27% stayed inconclusive and do not appear here. The call rests on the fitted dose curve; in most records, active means well fitted inhibition curve with a large enough effect; inconclusive means small, poorly fitted or top-dose-only effect; inactive means no such curve, though single readings can be large or run the other way. So high a share suggests a set chosen from earlier hits. This is one part of the list.
Potency means the concentration at half of the fitted maximal effect.

The target in this test is DNA dC->dU-editing enzyme APOBEC-3G (Homo sapiens) (UniProt Q9HC16). The test is described as follows: qHTS for inhibitors of Vif-A3G interactions: Cherry picks counterscreen.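 Further: hits raise yellow fluorescence by blocking Vif-driven A3G-eYFP degradation; nearly all actives have a fitted effect of over 70% in size.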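 On max response: max response given as percent of control signal.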 The settings on record: HeLa A3G-eYFP + Vif (tagged APOBEC3G with the HIV-1 protein that degrades it), eYFP fluorescence, 24 h. The source says: The recent discovery and characterization of host restriction factors, which provide a potent defense to invading retroviruses, has provided new targets for antiviral drug development. APOBEC3G (A3G) and APOBEC3F (A3F) are potent cytidine deaminases that block HIV-1 replication; HIV-1 expresses the Vif protein, which counteracts A3G and A3F by binding to them and inducing their proteasomal degradation. The Vif-A3G and Vif-A3F interactions provide two potential targets for development of small molecules which can interfere with the ability of Vif to degrade A3G or A3F. […] To identify inhibitors that can interfere with Vif mediated degradation of A3G and A3F, we have developed Hela cell lines that stably express A3G or A3F tagged with eYFP at the C-terminal end (A3G-eYFP or A3F-eYFP, respectively) and Vif. In the absence of an inhibitor, Vif induces degradation of A3G-eYFP and A3F-eYFP, and the cells are not fluorescent. In the presence of an inhibitor, it is expected that Vif will be unable to degrade A3G-eYFP and/or A3F-eYFP, resulting in an increase in yellow fluorescence. In this counterscreen assay, Vif A3G was screened against the cherry picks ordered from the MLSMR. NIH Chemical Genomics Center [NCGC] NIH Molecular Libraries Probe Centers Network [MLPCN] MLPCN Grant: MH093245 Assay Submitter (PI): Vinay Pathak, National Cancer Institute
Chain of DNA dC->dU-editing enzyme APOBEC-3G (Homo sapiens) (Q9HC16 whole entry, looked up): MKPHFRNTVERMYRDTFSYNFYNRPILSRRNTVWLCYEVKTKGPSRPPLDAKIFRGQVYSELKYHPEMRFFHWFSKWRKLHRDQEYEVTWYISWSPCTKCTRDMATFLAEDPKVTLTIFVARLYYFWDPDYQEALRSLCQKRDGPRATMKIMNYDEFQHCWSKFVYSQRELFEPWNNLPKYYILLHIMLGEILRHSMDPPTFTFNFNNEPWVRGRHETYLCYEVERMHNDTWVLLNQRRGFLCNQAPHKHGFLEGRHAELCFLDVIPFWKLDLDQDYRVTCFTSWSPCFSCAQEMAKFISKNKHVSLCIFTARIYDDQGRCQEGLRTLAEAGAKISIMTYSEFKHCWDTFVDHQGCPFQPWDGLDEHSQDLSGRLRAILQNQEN
A3G-Vif cells were harvested from T225 flask and resuspended in phenol free OPTI-MEM medium with 5% FBS. Then 5 uL of 140,000 cells/mL resuspended cells was dispensed into each well of low base Aurora COC 1,536-well plates (black walled, clear bottom) using a Multidrop Combi dispenser. After overnight culture at 37 deg C with 5% CO2, a total of 23 nL of compounds at 5 selected concentrations from the NPC or positive control (2 mM stock of MG132) in DMSO was transferred to each well of the assay plate using a pintool (Kalypsys, San Diego, CA), and the plates were further incubated at 37 deg C with 5% CO2 for 24 hours. After that, the plates were measured on Acumen Explorer (TTP Lab Tech). The fluorescence was detected by 488 nm/Ex and […].
A general note: Quantitative high-throughput screening tests each substance at several concentrations.
Regarding `COc1ccc(NC(=O)CN2C(=O)C3(SCC(=O)N3c3ccccc3)c3ccccc32)cc1Cl` (stereo not drawn), the max response is 10.4% (inactive).

As to `COc1ccc(C(=O)c2sc3nc(-c4ccc(C)cc4)cc(C(F)(F)F)c3c2N)cc1`, the Potency was 0.731 µM (active). Regarding `COc1cccc(/C=N/n2c(C3CCCCC3)n[nH]c2=S)c1O`, the max response was 12.3% (inactive). As to `Cc1ccc(C)c(NC(=O)N2CC=C(c3c[nH]c4ccccc34)CC2)c1`, the Potency is 16.4 µM (active).

On to `CCCSc1nnc(N2C(=O)C(O)=C(C(=O)c3ccco3)C2c2ccccc2F)s1` (stereo not drawn), for which the max response was -7.3% (inactive). With `COc1cc2c3nnc(-c4ccc(F)cc4)c-3cn(Cc3ccccc3F)c2cc1OC`, the Potency is 20.6 µM (active). For the compound `CC(C)(C)c1ccc(OCC(=O)Nc2ccc3c4c(cccc24)C(=O)NC3=O)cc1`, the max response was 43.9% (inactive). For `Cc1cc(/C=C2\SC(=S)N(C)C2=O)c(C)n1-c1ccccc1O`, the Potency was 18.4 µM (active).

As for `O=C(N/N=C\C=C\c1ccc([N+](=O)[O-])o1)c1cccs1`, the Potency was 14 µM (active).

As to `Cc1ccccc1NCC(=O)N=Nc1c(O)[nH]c2ccc([N+](=O)[O-])cc12`, the max response was -0.0304% (inactive). On to `CCOc1ccc(S(=O)(=O)N(CC(=O)N/N=C/c2ccc(-c3ccc([N+](=O)[O-])cc3)o2)c2ccccc2)cc1`, for which the Potency was 11.2 µM (active). On to `O=C(Nc1ccc2c(c1)OCCO2)C(=O)c1c[nH]c2ccccc12`, for which the Potency is 6.27 µM (active). For `O=c1c2cc3ccccc3n2cnn1Cc1ccccc1F`, the Potency was 12.5 µM (active). Take `CCCOc1ccccc1C1CC(=O)NC2=C1C(=O)CCC2` (stereo not drawn): the Potency was 6.27 µM (active). In the case of `Cn1c(=S)c2[nH]c(SCCN3CCCC3)nc2n(C)c1=O`, the max response was 14.3% (inactive). Consider `CCOc1ccccc1C(=O)Nc1ccsc1C(=O)OC`, for which the Potency is 2.5 µM (active). Same read-out and setting: the result for `CC(C)(C)c1ccc(C(=O)C[n+]2cccc3cc(Cl)ccc32)cc1` reads 18.4 µM (active). Consider `Cc1cc(/C=C/c2ccnc3ccccc23)ccc1N(C)C`, for which the Potency was 14.6 µM (active). Turning to `Cc1ccc2nc(-c3ccccn3)c(Nc3ccccc3C)n2c1`, the max response was 5.76% (inactive).

Consider `CN(C)c1ccc(C2C=C(c3ccc(Cl)cc3OC(F)F)Nc3ncnn32)cc1` (stereo not drawn), for which the Potency is 15.8 µM (active).

Regarding `COc1cc(Cl)c(C)cc1NC(=O)CN1CCN(C(=O)C2CC2)CC1`, the max response was -28.2% (inactive).

With `N#C/C(=C/c1ccc(N2CCCCCC2)o1)c1cccc(F)c1`, the Potency was 4.61 µM (active). On the same count and under the same terms, the result for `O=C(c1ccc(CS(=O)c2ccccc2Cl)o1)N1CCN(c2ccccc2F)CC1` (stereo not drawn) reads 2.91 µM (active).

In the case of `CC1=C/C(=C\C=C(C#N)C#N)N(C)c2ccccc21`, the Potency is 2.06 µM (active). As for `CN(C)S(=O)(=O)c1ccc(N2CCCC2)c(C(=O)N2CCN(S(=O)(=O)c3ccc(F)c(F)c3)CC2)c1`, the max response was 9.68% (inactive).

For the compound `CC(=O)c1cccc(-c2ccnc3c2CC(C(=O)NCc2ccco2)O3)c1` (stereo not drawn), the Potency is 1.58 µM (active).

For `O=[N+]([O-])c1ccc(C2=NN(c3ccccc3)C(c3ccco3)C2)cc1` (stereo not drawn), the Potency was 0.498 µM (active).

In the case of `O=C(NNC1=Nc2cccc3cccc1c23)c1ccc(Br)cc1`, the Potency was 23.1 µM (active). Turning to `c1ccc(Nc2nc(-c3ccccn3)cs2)cc1`, the max response is 16.2% (inactive). As to `O=C1N/C(=C\c2ccccc2)c2ccccc21`, the Potency is 0.994 µM (active). For the compound `N#CC1=C(S)N(c2ccc(F)cc2)C2(CCCCC2)NC1=O`, the max response is 4.28% (inactive).

Regarding `CC1(C(=O)NCc2ccccc2)Cc2c(-c3cccc(C(N)=O)c3)ccnc2O1` (stereo not drawn), the Potency is 6.27 µM (active). In the case of `CC(=O)Nc1sc2c(c1-c1nc3ccccc3s1)CCN(C(C)C)C2`, the Potency was 18.4 µM (active). Turning to `CCOc1ccc(S(=O)(=O)Nc2cc3c(C(=O)OC)c(COC)oc3c3ccccc23)cc1`, the Potency was 0.461 µM (active). As for `CC(=O)Oc1cccc(N2C(=O)c3cccc4c([N+](=O)[O-])ccc(c34)C2=O)c1`, the Potency was 15.8 µM (active). For `Cc1ccccc1/C=C\c1nc2ccccc2c(=O)[nH]1`, the Potency was 11.2 µM (active). On to `COc1cccc(/C(O)=C/c2nc3ccc(C(=O)NCCc4ccc(Cl)cc4)cc3[nH]c2=O)c1`, for which the Potency is 20.6 µM (active). Turning to `CC(=O)n1c2ccccc2c2nc3ccccc3nc21`, the Potency was 2.59 µM (active).

In the case of `CCN(CC)C(=O)c1ccc(/C=C/c2c[nH]c3ccccc23)[n+](C)c1`, the Potency is 20.6 µM (active). On to `Cc1ccc2nc(/C(C#N)=C\c3ccc([N+](=O)[O-])o3)[nH]c2c1`, for which the Potency is 18.4 µM (active). Take `O=C(Nc1ncc(Cc2ccc(SC(F)F)cc2)s1)c1ccccc1`: the Potency was 1.98 µM (active). Regarding `CN(C)c1ccc(/C=C/C(=O)c2c(O)c3ccccc3oc2=O)cc1`, the Potency was 1.3 µM (active).

Turning to `CNC(=O)C(Sc1nc(C)nc2c1oc1ccccc12)C(C)=O` (stereo not drawn), the max response was -16.6% (inactive).

On to `c1ccc2c(c1)Cc1cc3ccccc3nc1-2`, for which the Potency was 1.64 µM (active). Regarding `N#C/C(=C\c1ccc(N2CCOCC2)o1)c1ccccc1`, the Potency is 14 µM (active). For `Cc1nc(C)c(C(=O)OCC(=O)Nc2ccccc2SCC#N)s1`, the Potency is 15.8 µM (active). Consider `CCCCN(CCC(=O)O)c1ccc(/C=C/c2ccnc3ccccc23)cc1`, for which the Potency was 18.4 µM (active).

As for `O=C(NCCN1C(=O)S/C(=C\c2ccc(OC(F)F)cc2)C1=O)c1cnccn1`, the Potency was 12.5 µM (active).

These data come from PubChem BioAssay AID651813 (National Center for Advancing Translational Sciences (NCATS), 2012).
